Test results published in PubChem BioAssay (EPA / NIEHS).
Calls of active or inactive are those of the source. How the source made its calls: active means hit-call score of the fitted dose curve at least 0.9, where 1 is the maximum; inactive means score below 0.9.

Assay: ATG_GRE_CIS: Attagene CIS-FACTORIAL HepG2 Assay for human Glucocorticoid Response Elements (GRE) (AID 2282947)
Conditions: HepG2 GRE cis-reporter, Attagene multiplex mRNA; actives raise or lower the signal
Protocol: ATG_CIS is a cell-based, multiplexed-readout assay that uses HepG2, a human liver cell line, with measurements taken at 24 hours after chemical dosing in a 24-well plate.ATG_GRE_CIS is one of 52 assay component(s) measured or calculated from the ATG_CIS assay. It is designed to make measurements of mRNA induction, a form of inducible reporter, as detected with fluorescence intensity signals by Reverse transcription polymerase chain reaction (RT-PCR) and Capillary electrophoresis technology.Data from the assay component ATG_GRE_CIS was analyzed into 1 assay endpoint. This assay endpoint, ATG_GRE_CIS, was analyzed with bidirectional fitting relative to DMSO as the negative control and baseline of activity. Using a type of inducible reporter, measures of mRNA for gain or loss-of-signal activity can be used to understand the reporter gene at the transcription factor-level as they relate to the gene NR3C1. Furthermore, this assay endpoint can be referred to as a primary readout, because this assay has produced multiple assay endpoints where this one serves a reporter gene function. To generalize the intended target to other relatable targets, this assay endpoint is annotated to the nuclear receptor intended target family, where the subfamily is steroidal.
Human liver HepG2 cells are transiently transfected with multiple reporter transcription units (MRTUs) in 6-well plates using FuGene 6 reagent (Roche; 3 ml FuGene/1 mg DNA). The MRTU constructs are regulated by a cis-regulating element (promoter). […] A major difference between the CIS and TRANS system is that in CIS activities of endogenous TFs are measured, whereas the TRANS assay evaluates changes in activities of exogenous, chimeric NR-Gal4 proteins. […] At the end of 24 hour incubation, total RNA was isolated using TriZol reagent (Invitrogen). The isolated RNA is then reverse-transcribed using oligo(dT) primer and Mo-MLV reverse transcriptase (Invitrogen) with DNAse I (Ambion) treatment for 30 min. The one-tenth of the produced cDNA was amplified by PCR using Taq DNA polymerase (Invitrogen) and two reporter sequence-specific primers. The PCR products were fluorescently labeled by primer extension with 6-arboxyfluorescein (6-FAM) 5'-labeled reporter sequence-specific primer (2 min at 95 C, 20 s at 68 C and 10 min at 72 C) and these products were digested with 5U of HpaI (New England Biolabs) for 2h at 37 C. The fragments were purified using Qiaquick PCR columns (Qiagen), analyzed on an ABI 3130xL genetic analyzer (Applied Biosystems) with peak positions identified by using a set of X-rhodamine (ROX)-labeled MapMarker1000 molecular weight standards (BioVentures). The raw capillary electrophoresis data was processed using Attagraph software (Attagene).

| Compound | outcome | AC50 |
| --- | --- | --- |
| CC1=NN(c2ccc(S(=O)(=O)O)cc2)C(=O)C1N=Nc1ccccc1 (stereo not given) | inactive | – |
| CCC(C)C(=O)OC (stereo not given) | inactive | – |
| CC(C)=NNC(N)=S | inactive | – |
| CC(C=O)c1ccccc1 (stereo not given) | inactive | – |
| Nc1cccc(N)n1 | inactive | – |
| COC(OC)(C(=O)c1ccccc1)c1ccccc1 | inactive | – |
| CCC1COC(=O)O1 (stereo not given) | inactive | – |
| N#Cc1ccc(C(c2ccc(C#N)cc2)n2cncn2)cc1 | inactive | – |
| COCC(=O)O | inactive | – |
| CC(C)C(=O)OCCOc1ccccc1 | inactive | – |
| CCCCCCO | inactive | – |
| COC(=O)c1ccc(C(=O)OC)c(C(=O)OC)c1 | inactive | – |
| CCN(CC)c1cccc(C)c1 | inactive | – |
| CC(C)COC(=O)CC(C(=O)OCC(C)C)S(=O)(=O)O (stereo not given) | inactive | – |
| CCCCOC(=O)C(C)CC (stereo not given) | inactive | – |
| CC(C)CCOCc1ccccc1 | inactive | – |
| CC1=C(O)C(=O)C(C)O1 (stereo not given) | inactive | – |
| CC(C)(C)N | inactive | – |
| CCCCCCCC(=O)OCC(COC(=O)CCCCCCC)OC(=O)CCCCCCC | inactive | – |
| C=C[Si](OCCOC)(OCCOC)OCCOC | inactive | – |

| Compound | outcome | AC50 |
| --- | --- | --- |
| CCN1CN(CC)CN(CC)C1 | – | 97 µM (active) |
| CCOC(=O)C1=NN(c2ccc(Cl)cc2Cl)C(C)(C(=O)OCC)C1 (stereo not given) | inactive | – |
| CC(C)(C)C1CCC(=O)CC1 | inactive | – |
| CC(=O)OCc1ccccc1 | inactive | – |
| CCN1CCCC1=O | inactive | – |
| Nc1ccnc(=O)[nH]1 | inactive | – |
| C=CC(=O)OCC(C)OCC(C)OCC(C)OC(=O)C=C (stereo not given) | inactive | – |
| C=Cc1cccc(C)c1 | inactive | – |
| C=C1C[C@H]2[C@@H]3C=C(C)C4=CC(=O)CC[C@]4(C)[C@H]3CC[C@]2(C)[C@@]1(OC(C)=O)C(C)=O | – | 0.057 µM (active) |
| O=C1CCCCCCCCCCCN1 | inactive | – |
| C=CCCCCCCCCC=O | inactive | – |
| C=C(C)OC(C)=O | inactive | – |
| CC(C)(c1ccccc1)c1ccc(Nc2ccc(C(C)(C)c3ccccc3)cc2)cc1 | inactive | – |
| CCCC=C(C=O)CC | inactive | – |
| Nc1ccc(O)c([N+](=O)[O-])c1 | inactive | – |
| O=C(O)c1cc(O)c2ccccc2c1O | – | 21.8 µM (active) |
| CCCCC(CC)COC(=O)/C=C/c1ccc(OC)cc1 (stereo not given) | inactive | – |
| C[N+](C)(C)CCCNS(=O)(=O)C(F)(F)C(F)(F)C(F)(F)C(F)(F)C(F)(F)C(F)(F)C(F)(F)C(F)(F)F | inactive | – |
| COC(=O)c1ccccc1C | inactive | – |
| CCCCCCCCCCCCCC(=O)OC(C)C | inactive | – |
